Experimental data as given in PubChem BioAssay.
Activity calls are given as the source filed them.

Tests used:
[1] = small molecules captured by biotinylated probe aFSTL3 – biochemical, small-molecule microarray, fluorescence 635/667, stem cell growth factor project, primary screen (AID 1064); conditions: higher = more signal;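 note: measures binding of the biotinylated anti-FSTL3 antibody to printed compounds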
[2] = binders from COS7 lysate, DM2A8 probe, primary screen, torsin A project, cell lysate, small-molecule microarray, fluorescence 635/667 (AID 1065); conditions: higher = more signal, COS7 lysate expressing mutant human TOR1A
[3] = small molecules captured by biotinylated probe aFGF2 – biochemical, small-molecule microarray, fluorescence 635/667, stem cell growth factor project, primary screen (AID 1067); conditions: higher = more signal;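 note: measures binding of biotinylated aFGF2 protein to printed compounds on slides; z-score merges feature fluorescence and signal-to-noise across triplicate slides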
[4] = small molecules captured by biotinylated probe aFGF10 – biochemical, small-molecule microarray, fluorescence 635/667, stem cell growth factor project, primary screen (AID 1071); conditions: higher = more signal;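 note: score merges 667 nm spot intensity and signal to noise from triplicate slides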
[5] = target: Neurogenic locus notch homolog protein 2 (Homo sapiens) (UniProt Q04721); experiment: small molecules binding Notch2 protein – biochemical, small-molecule microarray, 635 nm fluorescence, stem cell growth factors, primary screen (AID 1073); conditions: higher = more signal
[6] = target: Pro-neuregulin-1, membrane-bound isoform (Homo sapiens) (UniProt Q02297); experiment: small molecules binding neuregulin-1 protein – biochemical, small-molecule microarray, fluorescence 635/667, psychiatric disease protein project, primary screen (AID 1075); conditions: NRG1 binding, 635 nm fluorescence, higher = more signal;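 note: score combines 667 nm spot fluorescence with signal to noise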
[7] = tested on: Neuregulin-1 EGF-like domain; experiment: small molecules binding NRG1 EGF domain – biochemical, small-molecule microarray, 635 nm fluorescence, primary screen (AID 1081); conditions: higher = more signal;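 note: binding of the protein to compounds printed on small-molecule microarray slides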
[8] = FRG1 expression reporter modulators in myotubes – cell-based, C2C12 myotubes, firefly/Renilla luciferase, luminescence, FRG1 inhibition for FSHD, primary screen (AID 1084); conditions: FRG1 promoter luciferase, higher = more signal, called active from +8 up or from −8 down
[9] = small molecules captured by biotinylated probe aFST – biochemical, small-molecule microarray, fluorescence 635/667, stem cell growth factor project, primary screen (AID 1086); conditions: higher = more signal;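 note: score merges 667 nm fluorescence with signal-to-noise of each printed compound spot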
[10] = binders of probe aHhip on microarray, primary screen, stem cell growth factor project, biochemical, small-molecule microarray, fluorescence 635/667 (AID 1087); conditions: higher = more signal;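 note: score merges spot fluorescence at 667nm with spot signal to noise ratio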
[11] = tested on: PRMT1 (protein arginine N-methyltransferase 1); experiment: small molecules binding arginine methyltransferase PRMT1 – biochemical, small-molecule microarray, 635 nm fluorescence, primary screen (AID 1088); conditions: higher = more signal;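 note: binding of Prmt1 protein to compounds spotted on small-molecule microarray slides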
[12] = growth effects on S. cerevisiae YJM789 – YJM789 clinical isolate, OD600, 24 h, basal, primary screen (AID 1089); conditions: higher = more signal, called active from +8 up or from −8 down;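 note: growth of clinical yeast isolate S. cerevisiae YJM 789 seeded 1000 cells per well; test concentration not given here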
[13] = S. pombe growth modifiers, basal conditions – strain 972, OD600, 24 h, no modulator, primary screen (AID 1090);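 note: basal condition with compound alone and no growth modifier present; test concentration not given here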; conditions: S. pombe 972 growth, higher = more signal, called active from +8 up or from −8 down
[14] = budding yeast growth modifiers under rapamycin – strain BY4716, OD600, 96 h, primary screen (AID 1091); note: test concentration not given here; conditions: S. cerevisiae BY4716 + rapamycin, higher = more signal, called active from +8 up or from −8 down
[15] = target: Torsin-1A-interacting protein 2 (Homo sapiens) (UniProt Q8NFQ8); experiment: small molecules binding lysate-expressed LULL1 – cell lysate, human LULL1 lysate, 635/667 nm fluorescence, primary screen (AID 1092); conditions: small-molecule microarray, hLULL1 lysate binding, 635 nm fluorescence; higher = more signal;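 note: probe is lysate of COS7 cells overexpressing human LULL1; score merges per-feature 667 nm fluorescence with signal-to-noise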
[16] = optical density change of DRC41 E. coli – strain DRC41, OD650, 24 h, E. coli filamentation project, primary screen (AID 1093);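 note: MC1000 strain lacking acrAB efflux and sulA so SOS filamentation is blocked; test concentration not given here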; conditions: E. coli DRC41 growth, higher = more signal, called active from +8 up or from −8 down
[17] = probe aLefty2 binding to arrayed compounds – biochemical, biotinylated probe, 635/667 nm fluorescence, primary screen (AID 1094); conditions: small-molecule microarray, higher = more signal;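 note: score merges spot fluorescence near 667 nm with spot signal-to-noise ratio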
[18] = tested on: Noggin (protein binding on small-molecule microarray); experiment: small molecules binding Noggin protein – biochemical, 635/667 nm fluorescence, primary screen (AID 1095); conditions: 635 nm fluorescence, higher = more signal;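 note: score merges 667 nm feature fluorescence with signal to noise over triplicate slides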
[19] = target: Neurogenic locus notch homolog protein 3 (Homo sapiens) (UniProt Q9UM47); experiment: small molecules binding NOTCH3 protein – biochemical, 635/667 nm fluorescence, primary screen (AID 1096); conditions: small-molecule microarray, 635 nm fluorescence, higher = more signal
[20] = probe aEGFR binding to arrayed compounds – biochemical, biotinylated probe, 635/667 nm fluorescence, primary screen (AID 1097); conditions: small-molecule microarray, higher = more signal;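 note: probe is a biotinylated anti-EGFR antibody binding compounds printed on slides; score combines fluorescence near 667 nm and signal to noise of each spot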

Chain of Neurogenic locus notch homolog protein 3 (Homo sapiens) (Q9UM47 whole entry, looked up): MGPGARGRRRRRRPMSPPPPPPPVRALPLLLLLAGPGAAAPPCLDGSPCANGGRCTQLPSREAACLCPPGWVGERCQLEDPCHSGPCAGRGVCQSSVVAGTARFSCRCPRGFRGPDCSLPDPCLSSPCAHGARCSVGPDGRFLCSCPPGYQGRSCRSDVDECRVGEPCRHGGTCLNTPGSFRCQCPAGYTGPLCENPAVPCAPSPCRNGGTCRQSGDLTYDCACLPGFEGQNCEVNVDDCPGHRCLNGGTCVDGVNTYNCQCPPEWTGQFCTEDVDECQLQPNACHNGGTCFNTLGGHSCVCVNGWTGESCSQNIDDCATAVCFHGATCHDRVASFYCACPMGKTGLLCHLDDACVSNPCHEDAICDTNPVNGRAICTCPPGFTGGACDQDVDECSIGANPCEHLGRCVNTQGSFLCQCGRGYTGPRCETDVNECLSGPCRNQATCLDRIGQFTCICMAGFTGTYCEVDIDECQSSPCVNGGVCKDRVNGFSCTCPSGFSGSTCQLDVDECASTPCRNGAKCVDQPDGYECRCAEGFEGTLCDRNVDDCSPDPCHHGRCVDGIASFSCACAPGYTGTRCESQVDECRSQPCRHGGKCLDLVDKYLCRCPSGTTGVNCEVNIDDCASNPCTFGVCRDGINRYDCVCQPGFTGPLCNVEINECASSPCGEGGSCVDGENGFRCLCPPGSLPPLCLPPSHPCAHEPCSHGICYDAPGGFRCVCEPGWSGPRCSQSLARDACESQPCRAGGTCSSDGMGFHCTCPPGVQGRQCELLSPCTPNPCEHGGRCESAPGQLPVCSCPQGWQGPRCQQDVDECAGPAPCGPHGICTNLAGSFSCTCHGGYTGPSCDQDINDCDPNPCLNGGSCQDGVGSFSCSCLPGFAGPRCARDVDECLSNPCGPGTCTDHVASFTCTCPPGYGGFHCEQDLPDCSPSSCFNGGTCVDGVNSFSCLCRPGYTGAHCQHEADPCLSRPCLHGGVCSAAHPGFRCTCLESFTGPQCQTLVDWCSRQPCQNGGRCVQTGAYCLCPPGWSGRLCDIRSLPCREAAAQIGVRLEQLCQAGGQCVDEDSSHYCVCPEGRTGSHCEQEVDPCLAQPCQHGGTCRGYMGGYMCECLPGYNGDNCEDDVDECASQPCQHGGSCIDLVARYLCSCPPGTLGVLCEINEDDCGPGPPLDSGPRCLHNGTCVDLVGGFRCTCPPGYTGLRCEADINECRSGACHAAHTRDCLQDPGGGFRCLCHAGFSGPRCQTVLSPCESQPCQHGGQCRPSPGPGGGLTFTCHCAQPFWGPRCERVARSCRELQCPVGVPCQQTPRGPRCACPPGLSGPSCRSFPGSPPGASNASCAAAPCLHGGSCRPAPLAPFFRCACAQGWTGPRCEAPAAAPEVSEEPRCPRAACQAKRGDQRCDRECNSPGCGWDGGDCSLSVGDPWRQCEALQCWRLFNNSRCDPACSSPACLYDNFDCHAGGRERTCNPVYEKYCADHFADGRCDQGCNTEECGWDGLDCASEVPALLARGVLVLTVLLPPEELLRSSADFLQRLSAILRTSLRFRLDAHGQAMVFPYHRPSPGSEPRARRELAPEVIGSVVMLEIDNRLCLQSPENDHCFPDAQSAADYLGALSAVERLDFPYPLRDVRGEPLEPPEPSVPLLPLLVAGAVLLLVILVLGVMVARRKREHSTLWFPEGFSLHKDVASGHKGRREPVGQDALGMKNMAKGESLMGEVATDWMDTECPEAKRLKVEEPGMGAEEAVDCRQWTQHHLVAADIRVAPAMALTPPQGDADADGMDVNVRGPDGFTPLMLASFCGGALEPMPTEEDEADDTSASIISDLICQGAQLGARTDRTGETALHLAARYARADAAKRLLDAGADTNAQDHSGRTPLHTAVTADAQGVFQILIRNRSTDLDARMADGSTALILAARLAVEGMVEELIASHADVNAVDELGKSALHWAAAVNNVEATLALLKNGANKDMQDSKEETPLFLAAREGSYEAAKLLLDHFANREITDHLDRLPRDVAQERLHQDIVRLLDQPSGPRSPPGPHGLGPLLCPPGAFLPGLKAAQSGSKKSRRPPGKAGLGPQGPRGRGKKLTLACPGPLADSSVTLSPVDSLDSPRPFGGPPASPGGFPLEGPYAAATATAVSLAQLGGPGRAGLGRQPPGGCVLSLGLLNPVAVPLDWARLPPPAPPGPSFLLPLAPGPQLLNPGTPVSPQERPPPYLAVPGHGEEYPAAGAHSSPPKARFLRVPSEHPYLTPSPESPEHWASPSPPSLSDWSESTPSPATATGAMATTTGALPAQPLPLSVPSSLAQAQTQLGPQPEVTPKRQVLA
Chain of Torsin-1A-interacting protein 2 (Homo sapiens) (Q8NFQ8 whole entry, looked up): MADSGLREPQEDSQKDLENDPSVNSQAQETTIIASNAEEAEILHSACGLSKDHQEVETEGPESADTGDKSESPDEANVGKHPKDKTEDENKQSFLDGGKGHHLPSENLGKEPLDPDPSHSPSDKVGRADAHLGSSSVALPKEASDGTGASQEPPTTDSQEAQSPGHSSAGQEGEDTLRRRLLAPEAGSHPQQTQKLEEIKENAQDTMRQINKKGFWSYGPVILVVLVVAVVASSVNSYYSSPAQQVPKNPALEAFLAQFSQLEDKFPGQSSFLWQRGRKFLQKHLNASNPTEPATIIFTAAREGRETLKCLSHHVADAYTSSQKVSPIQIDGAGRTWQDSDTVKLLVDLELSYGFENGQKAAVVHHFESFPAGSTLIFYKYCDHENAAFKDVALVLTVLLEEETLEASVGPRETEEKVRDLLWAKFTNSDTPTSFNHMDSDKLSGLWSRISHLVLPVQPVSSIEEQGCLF
Chain of Pro-neuregulin-1, membrane-bound isoform (Homo sapiens) (Q02297 whole entry, looked up, the tested form may be a part, canonical isoform): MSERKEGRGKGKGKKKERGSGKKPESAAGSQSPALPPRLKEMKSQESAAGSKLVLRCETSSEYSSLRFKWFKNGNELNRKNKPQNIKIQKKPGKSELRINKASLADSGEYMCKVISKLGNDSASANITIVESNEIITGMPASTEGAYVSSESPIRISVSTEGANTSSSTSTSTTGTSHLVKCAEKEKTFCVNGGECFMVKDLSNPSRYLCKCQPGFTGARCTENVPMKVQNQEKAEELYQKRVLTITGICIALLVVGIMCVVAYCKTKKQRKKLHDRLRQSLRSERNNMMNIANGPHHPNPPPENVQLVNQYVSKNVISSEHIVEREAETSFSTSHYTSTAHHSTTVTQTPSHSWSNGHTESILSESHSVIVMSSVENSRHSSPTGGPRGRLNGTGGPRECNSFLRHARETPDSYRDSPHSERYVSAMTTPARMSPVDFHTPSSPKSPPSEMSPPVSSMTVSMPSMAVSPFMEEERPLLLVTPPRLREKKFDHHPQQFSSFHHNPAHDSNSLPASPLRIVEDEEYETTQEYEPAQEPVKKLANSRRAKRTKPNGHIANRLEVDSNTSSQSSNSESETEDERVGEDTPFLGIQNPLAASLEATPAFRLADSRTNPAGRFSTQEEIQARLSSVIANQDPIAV

Compound	composite z-score [1]	composite z-score [2]	composite z-score [3]	composite z-score [4]	composite z-score [5]	composite z-score [6]	composite z-score [7]	z-score [8]	composite z-score [9]	composite z-score [10]	composite z-score [11]	z-score [12]	z-score [13]	z-score [14]	composite z-score [15]	z-score [16]	composite z-score [17]	composite z-score [18]	composite z-score [19]	composite z-score [20]
CN(C)C(=O)[C@]1(Cc2ccccc2CN=[N+]=[N-])N=C(c2ccc(OCCCO)cc2)O[C@@H]1c1ccccc1CN=[N+]=[N-]	-0.0551	1.26	0.0858	1.18	1.43	0.559	1.27	-1.45 (inactive)	1.64	-0.318	1.56	-0.0966 (inactive)	-0.16 (inactive)	4.49 (inactive)	3.59	-0.255 (inactive)	0.0112	1.18	1.11	0.0816
CC(=O)N1Cc2ccccc2C[C@@]2(COC(c3ccc(OCCCO)cc3)=N2)C1=O	1.54	0.842	0.235	0.51	1.18	1.4	1.07	-0.41 (inactive)	1.83	-0.21	1.55	-3.98 (inactive)	-0.737 (inactive)	-0.965 (inactive)	2.25	1.81 (inactive)	0.518	0.515	1.03	0.119
COC(=O)[C@@]1(Cc2ccc(OC)cc2)[C@H]2c3cc(C(=O)N4CCCC4)n(Cc4ccc(OC)c(OC)c4)c3C[C@H]2CN1C(=O)c1ccccc1	1.65	0.188	0.636	0.199	1.72	2.16	1.07	2.25 (inactive)	1.74	0.319	0.929	-0.515 (inactive)	0.835 (inactive)	1.18 (inactive)	3.36	-0.148 (inactive)	1.2	0.793	1.11	0.889
CCOC(=O)C[C@H]1[C@H](OC(=O)Cc2ccc3c(c2)OCO3)[C@@H](NC(=O)c2ccc3ccccc3c2)c2cc(OCCCO)ccc2N1C(=O)c1ccccc1	-0.397	0.0993	-0.14	0.284	0.642	0.376	1.13	0.12 (inactive)	0.254	0.0373	0.745	-0.0607 (inactive)	0.175 (inactive)	0.954 (inactive)	1.69	1.35 (inactive)	-0.0961	0.329	0.742	-0.0225
O=C1NC(=O)C2C1C=CC(C(O)Cc1ccccc1)N2Nc1ccc(Cl)cc1Cl (stereo not given)	0.536	-0.169	-0.0374	-0.634	0.614	2	0.371	1.53 (inactive)	0.337	0.176	-0.403	-4.33 (inactive)	-1.51 (inactive)	-0.125 (inactive)	3.21	0.177 (inactive)	-0.0134	-0.49	0.332	-0.096
C=CC[C@@]1(C(N)=O)N=C(c2ccc(OCCCO)cc2)O[C@@H]1c1ccccc1CN=[N+]=[N-]	0.626	-0.41	-0.0193	0.291	0.77	2.17	1.41	2.94 (inactive)	1.19	0.0053	0.867	-0.884 (inactive)	-0.398 (inactive)	-0.512 (inactive)	3.77	0.0086 (inactive)	0.444	0.174	0.638	0.0651
COc1ccc([Si](C)(C)[C@H]2[C@H](CCO)O[C@@]3(C(=O)N(C)c4c(Br)cc(C)cc43)[C@@H]2C)cc1	0.107	0.325	-0.116	0.243	0.432	0.679	1.12	-2.14 (inactive)	0.299	-0.196	1.49	0.117 (inactive)	-2.89 (inactive)	34 (active)	1.04	0.714 (inactive)	-0.1	0.76	1.1	-0.0627
CCOC(=O)[C@H]1CC=C2CC1C(=O)N1CCC[C@@H]1[C@@H]2O[Si](C)(C)C(C)(C)C (stereo not given in full)	-0.502	-0.0173	-0.221	-0.0337	-1.9	-0.596	-0.415	-0.591 (inactive)	-0.686	-0.0994	-0.295	-2.4 (inactive)	-21.2 (active)	-1.8 (inactive)	0.368	-0.558 (inactive)	-0.376	0.451	-0.979	-0.265
CCCC[C@@H]1C[C@H]1[C@@H](NC(=O)c1ccco1)c1ccc(Cl)cc1	0.159	0.308	0.0296	0.0982	1.22	1.01	1.05	-1.51 (inactive)	0.829	0.0274	0.44	0.622 (inactive)	0.362 (inactive)	0.384 (inactive)	2.89	-0.815 (inactive)	0.164	-0.576	0.889	0.0271
COCCCNC(=O)[C@@]1(Cc2ccccc2)N=C(c2ccc(OCCCO)cc2)O[C@H]1c1ccccc1	0.743	1.2	0.298	0.155	0.82	1.38	1.33	-1.4 (inactive)	1.08	1.17	1.42	-1.69 (inactive)	-0.475 (inactive)	-1.74 (inactive)	3.36	0.474 (inactive)	0.355	-0.416	0.6	0.265
